# From PubChem BioAssay AID602441 (National Center for Advancing Translational Sciences (NCATS), 2012)
# Out of some 1,300 compounds screened, fewer than 10 were called active. About 9% were inconclusive and are not listed. Only a sample is shown. Unmarked numbers belong to inactive results. The call rests on the fitted dose curve; in most records, active means well fitted curve in the direction sought with a large enough effect; inconclusive means small, poorly fitted or top-dose-only effect, or another doubt; inactive means no such curve, though single readings can be large or run the other way.
# Experiment: qHTS for antagonists of the Thyroid Stimulation Hormone Receptor: Hit Validation in Parental Cell Line; on activity change, negative = inhibition: 0% is about no effect
# Conditions: parental HEK293 cells lacking TSHR, counter-screen; series mostly up to 56.9 µM; activity change, negative = inhibition: at the top concentration
# Text: The thyroid-stimulating hormone receptor (TSHR) is a member of the 7 trans-membrane-spanning receptor (7TMR) family of cell surface receptors. TSHR-mediated hyperthyroidism is important in thyroid pathology. The development of small molecule antagonists of TSHR may lead to therapeutic approaches for TSHR-mediated hyperthyroidism caused by constitutively activating mutations or stimulating auto-antibodies associated with Graves' disease. Graves' disease is the leading cause of hyperthyroidism and is caused by autoantibodies that stimulate TSHR (TsAbs) causing thyroid growth and unregulated overproduction of thyroid hormones and existing treatments have liabilities (agranulocytosis). In addition, TSHRs are known to be expressed in multiple extrathyroidal tissues including bone, brain, kidney, testis, fat and cells of the immune system but the role of the TSHR in these tissues is not clear. Therefore, TSHR antagonists/inverse agonists could be used as probes of extrathyroidal TSHR function. Finally, TSHR inverse agonists, which are a subclass of antagonists that inhibit agonist-independent (or basal or constitutive) TSHR signaling, could be used to inhibit TSH-independent signaling in patients with recurrent or metastatic thyroid cancer who are receiving thyroid hormone to suppress TSH.
# In collaboration between scientist from the NCGC and the NIDDK, a miniaturized HTRF high-throughput screen was developed. It's a cell based assay, where an anti cAMP antibody contains a fluorescent cryptate tag (excitation 337 nm; emission 620 nm) and the acceptor is cAMP-d2 (excitation 620 nm; emission 665 nm). When antibody and cAMP-d2 interact and are excited by a 337 nm light, a FRET occurs resulting in emission at 665 nm. The assay is competition between cAMP-d2 and cAMP (from the cell lysate). The homogeneous protocol allows for one step dispense after stimulation that is automation friendly. This is a hit validation assay in a counterscreen using parental HEK 293 cells lines.
# NIH Chemical Genomics Center [NCGC]
# NIH Molecular Libraries Probe Centers Network [MLPCN]
# Assay Provider: Marvin Gershengorn, NIDDK
# An anti cAMP antibody contains a fluorescent cryptate tag (excitation 337 nm; emission 620 nm) and the acceptor is cAMP-d2 (excitation 620 nm; emission 665 nm). When antibody and cAMP-d2 interact and are excited by a 337 nm light, a FRET occurs resulting in emission at 665 nm. The assay is competition between cAMP-d2 and cAMP (from the cell lysate). The homogeneous protocol allows for one step dispense after stimulation that is automation friendly. This assay uses parental HEK-EM 293 cells
# Potency means the concentration at half of the fitted maximal effect.
Structure (SMILES),"activity change, negative = inhibition [%]",Potency
COc1ccccc1CNc1ncnc2sccc12,1.11,
CCCCCC/C(C)=C1/SC(=S)NC1=O,-0.358,
N#CC(C#N)=NNc1ccc(S(=O)(=O)N2CCCCC2)cc1,-1.81,
O=C(Nc1nc(-c2ccc(S(=O)(=O)N3CCCCCC3)cc2)cs1)c1ccccc1,-3.18,
COc1ccc2ccccc2c1/C=N/NC(=O)c1nnn(-c2nonc2N)c1C(C)C,-4.51,
O=C(Cn1nc(Cc2cccnc2)c2ccccc2c1=O)NCC1COc2ccccc2O1 (configuration not stated),5.27,
Cc1cc(C)n(C(=O)/C(C#N)=N/Nc2cc(Cl)cc(Cl)c2)n1,0.0538,
O=S(=O)(c1ccc(Cl)cc1)N1CCN(c2ncnc3sccc23)CC1,-4.26,
CCn1c(=NC(=O)CSC(C)=O)sc2ccccc21,0.315,
Cc1sc2nc(-c3ccccn3)[nH]c(=O)c2c1-c1ccccc1,-1.49,
C=CCN1C(=O)C(Cc2ccc(OC)cc2)S/C1=N/N=C/c1ccco1 (configuration not stated),2.46,
COc1cccc(-c2nc(CS(=O)(=O)CC(=O)NC3CCCCCC3)c(C)o2)c1,-0.472,
Cc1cccc(N(C(=O)c2nsc(Cl)c2Cl)C(C(=O)NC2CCCC2)c2ccc(O)cc2)c1C (configuration not stated),-4.34,
COc1cccc(C(=O)Nc2ccc(NC(=O)C3CCCCC3)nc2)c1,-5.39,
O=C(CN1C(=O)c2ccccc2S1(=O)=O)NCCSCc1cccc(Cl)c1,-1.03,
CCOC(=O)c1cc(C(=O)Nc2sc3c(c2C#N)CCCC3)nn1C,3.84,
COc1ccc2nc(C)cc(N3CCN(S(=O)(=O)c4ccccc4F)CC3)c2c1,-1.34,
COc1ccc(NS(=O)(=O)c2ccc(N/N=C(\C)c3ccncc3)c([N+](=O)[O-])c2)cc1,-6.85,
N#C/C(=N\Nc1ccc(S(=O)(=O)N2CCCCCC2)cc1)C(N)=S,-4.32,
Cc1ccc(NC(=O)COc2cccc3c2OC(C)(C)C3)c(O)c1,-0.793,
Cc1ccc(C)c(C(=O)OCC(=O)Nc2cccc(S(=O)(=O)N3CCCCC3)c2)c1,-4.33,
CCCC(=O)Nc1cccn(Cc2ccccc2Br)c1=O,-0.796,
Cc1ccc(OCc2cc(C(=O)NC3CCCCC3)no2)cn1,-0.0859,
COc1cc(/C=N/Nc2ccc(C(=O)O)cc2)ccc1O,-5.88,
Cc1ccc(-n2c(Cl)c(Cl)nc(Cl)c2=O)cc1,-20.4,
C=CCC1(CC=C)CCCN1C(=O)c1cc(COc2ccc(C)nc2)on1,0.634,

Structure (SMILES),"activity change, negative = inhibition [%]",Potency
COc1ccc(S(=O)(=O)N2CCN(c3cccc(C)c3C)CC2)cc1,-1.34,
Cc1ccc(NC(=O)c2ccccc2NS(=O)(=O)c2ccc(F)cc2)cc1S(=O)(=O)N1CCCCC1,-5.23,
COc1ccc(NS(=O)(=O)c2cccc(NC(=O)C3=NN(c4ccccc4)C(=O)CC3)c2)cc1,-3.01,
COC(=O)c1ccc(COc2cc(O)c3c(c2)OC(C)(C)CC3=O)cc1,-0.0715,
CC(=O)c1c(C)[nH]c(C(=O)COc2cc(C)ccc2C(C)C)c1C,0.826,
CC1CCC(C(C)C)C(OC(=O)Cn2c(-c3ccccc3)[n+](C)c3ccccc32)C1 (configuration not stated),2.05,
CCCC(=O)OCCNc1cc(Sc2nc3ccccc3[nH]2)c2nonc2c1[N+](=O)[O-],-7.55,
N#Cc1c(C(F)(F)F)cc(-c2ccc(Cl)cc2)[nH]c1=O,-0.329,
COc1cccc(CN(C)C(=O)c2ccc(Oc3ccccc3)cc2)c1OC,2.59,
CSc1cnn(Cc2ccccc2)c(=O)c1SCc1ccccc1,-0.181,
COCC1CCCCN1C(=O)C1CCN(c2nc(-c3ccccc3)nc3c2CCC3)CC1 (configuration not stated),-0.886,
CCOc1ccc(-c2csc(/C(C#N)=C\c3ccc(O)c([N+](=O)[O-])c3)n2)cc1,-9.37,
Cc1ccc(CN2CCc3c(OCc4ccc(F)cc4)cccc3C2=O)cc1,-2.57,
CC(CNC(=O)c1cc(COc2ccc3ncccc3c2)on1)c1ccccc1 (configuration not stated),-3.81,
O=C(COc1ccccc1/C=C1\SC(=S)NC1=O)Nc1ccc(F)cc1,-2.81,
O=C(O)c1cccc(NC2=C(Cl)C(=O)c3ccccc3C2=O)c1,-14.8,
O=[N+]([O-])c1ccc(NC(=S)NCc2ccc(F)cc2)cc1,-9.76,
Cc1noc(C)c1COc1ccccc1C(=O)N(C)Cc1ccc(C(C)(C)C)cc1,-3.32,
Cc1ccc([N+](=O)[O-])cc1S(=O)(=O)Nc1ccc(-c2ccc(N3CCCC3)nn2)cc1,-5.81,
COc1ccccc1C(=O)COC(=O)/C=C/c1ccccc1,3.14,
COc1ccc(CNC(=O)C(c2ccco2)N(C(=O)c2snc(C(N)=O)c2N)c2cccc(OC)c2)cc1 (configuration not stated),1.19,
CN(C)c1ccc(/C=C/c2cc[n+](C)cc2)cc1,-7.72,
Cc1ccc(NC(=O)C(C)c2ccc(-c3ccccc3)c(F)c2)cc1 (configuration not stated),0.0015,
CC1CCCCN1C(=O)CSCC(=O)Nc1nc(-c2cccs2)cs1 (configuration not stated),-1.89,
Cc1cccc(NC(=O)C2C3CCC4C(CCC32)C4(Cl)Cl)c1 (configuration not stated),-1.11,
CC(C)C(c1nnnn1Cc1ccco1)N1CCN(c2nc3ccccc3s2)CC1 (configuration not stated),-0.88,

Structure (SMILES),"activity change, negative = inhibition [%]",Potency
Clc1ccc2c(c1)-c1nnc(Br)n1-c1ccccc1S2,6.35,
Cc1nc2ncnn2c(N2CCCC(C(=O)Nc3ccccc3Br)C2)c1C (configuration not stated),5.02,
Cc1ccc(/C=C/C(=O)Nc2ccc(Oc3ccccc3)cc2)o1,-2.86,
COc1ccc(C(=O)c2ccccc2)c2c(O)ccc(C(=O)c3ccccc3)c12,-1.57,
COc1ccc(NC(=O)/C(Cl)=C(/Cl)S(=O)(=O)Cc2ccccc2)cn1,-9.15,
O=[N+]([O-])c1cc(Br)c(O)c(/C=N/Nc2nnnn2-c2cccc3ccccc23)c1,-0.201,
O=[N+]([O-])c1ccc(NC(=S)NCCc2ccc(F)cc2)cc1,-7.64,
COc1ccc(Cn2nnnc2C(C(C)C)N2CCN(c3ccccc3OC)CC2)cc1 (configuration not stated),-3.62,
Cc1occc1-c1nnc(SCC(=O)Nc2nc(C(C)(C)C)cs2)o1,0.133,
CCCCc1c(C)nc2nc(SCc3ccc(Cl)cc3)[nH]n2c1=O,-0.616,
N#C/C(=N/Nc1ccc(OC(F)(F)F)cc1)C(N)=S,-5.72,
CC(C)c1ccc(OCC(=O)Nc2cccc3c2CCCC3)cc1,4.59,
O=C(Nc1ccc(Br)cc1)c1cccc(S(=O)(=O)Nc2cnc3ccccc3c2)c1,-3.55,
COc1ccc(C(=O)/C(=C\c2ccco2)N2C=CC=CC2=C(C#N)C#N)cc1,-3.62,
O=c1cc(C(F)(F)F)[nH]c2ccc(OC(F)(F)F)cc12,4.01,
COC(=O)c1sc(-c2ccc(Cl)cc2)cc1NC(=O)/C=C/C(=O)O,6.29,
Cc1ccc2nc(NC(=O)C3CCN(S(=O)(=O)c4cc([N+](=O)[O-])ccc4Cl)CC3)sc2c1,-2.06,
Clc1cc(Cl)c(OCc2nc(-c3ccccn3)no2)cc1Cl,-4.07,
N#C/C(=C(/O)COC(=O)c1ccc(C#N)cc1)c1nc2ccccc2s1,-2.37,
COc1ccc(-c2csc3ncnc(N4CCN(S(=O)(=O)c5cccs5)CC4)c23)cc1,0.325,
Cc1nn(-c2nc3ccccc3s2)c(N)c1-c1ccccc1,-9.47,
CCN(CC)c1ccc2nc3ccccc3[n+](CC)c2c1,,13.5 µM (active)
Cc1ccccc1-c1cc(C(=O)Nc2sc(C(=O)OC(C)C)c(C)c2C#N)c2ccccc2n1,-8.24,
O=C(Cn1cnc2ccccc21)Nc1ccc2c(c1)OCCCO2,1.89,
Cc1sc(N/N=C/c2cccnc2)nc1-c1ccccc1,-1.97,
CC(NC(=O)c1ccc([N+](=O)[O-])o1)C1CC2CCC1C2 (configuration not stated),2.74,

Structure (SMILES),"activity change, negative = inhibition [%]",Potency
CCCOc1ccc(-c2cc(C(=O)NCC3CCCO3)c3ccccc3n2)cc1 (configuration not stated),4.51,
Cc1ccc(C2=NS(=O)(=O)N(C)C(C(=O)NCc3ccc(F)cc3)=C2)cc1,2.08,
COc1ccc(-c2csc(/C(C#N)=C\c3ccc(O)c([N+](=O)[O-])c3)n2)cc1OC,-6.65,
Cc1c(Nc2cc(Cl)c3nonc3c2[N+](=O)[O-])c(=O)n(-c2ccccc2)n1C,-9.16,
CCOC(=O)c1c(-c2ccccc2)csc1NC(=O)CSc1nnnn1C,-6.89,
O=C(Nc1nc(-c2cccs2)cs1)c1ccc(S(=O)(=O)N2CCCCC2)cc1,-9.31,
Cc1ccc(C(=O)COC(=O)CCN2C(=O)C3C4CCC(C4)C3C2=O)cc1[N+](=O)[O-] (configuration not stated),0.395,
Cc1nn(Cc2ccc(Cl)cc2)c(C)c1NC(=O)c1noc2c1CCc1ccccc1-2,-0.224,
COc1cccc(COc2cc3ccccc3nc2C)c1,1.35,
CC(C)C(C)NC(=O)COc1ccc(Sc2ccc(OCC(=O)NC(C)C(C)C)cc2)cc1 (configuration not stated),-0.802,
CC(=O)c1ccc(N2CCN(C(=S)Nc3ccc(Oc4ccccc4)cc3)CC2)cc1,-1.07,
Cn1c2c(c(=O)n(C)c1=O)C(C(F)(F)F)(C(F)(F)F)N=C(c1ccc(Cl)cc1)N2,0.519,
CC[n+]1ccc(/C=C/c2ccc(N(C)C)cc2)c2ccccc21,,26.9 µM (active)
O=S(=O)(NCc1csc(-c2ccccc2)n1)c1ccc(Cl)s1,3.27,
CN(C)S(=O)(=O)c1ccc(N2CCN(S(=O)(=O)c3ccc(F)cc3)CC2)c(Cl)c1,1.41,
O=C(Nc1ccncc1)c1cccc(S(=O)(=O)N2CCc3ccccc32)c1,-2.96,
CC(C)Oc1ccc(C(=O)Nc2ccc(Cl)c(S(=O)(=O)Nc3ccc(Cl)cc3)c2)cc1,0.687,
O=C(Nc1ccc(N=Nc2ccccc2)cc1)c1ccccc1Cl,-5.44,
N#Cc1ccc(CN2CCN(C(=O)c3ccc(S(=O)(=O)N4CCCCCC4)cc3)CC2)cc1,-5.72,
Cc1ccccc1-n1sc2cc(F)ccc2c1=O,-7.14,
CCOC(=O)c1sc(NC(=O)c2cc(-c3ccccc3C)nc3ccccc23)c(C#N)c1C,-2.33,
Cc1csc2ncnc(N3CCN(S(=O)(=O)c4cccc(C(F)(F)F)c4)CC3)c12,-0.152,
Cc1ccccc1Oc1cc(-n2ncc(Cl)c(Cl)c2=O)ncn1,7.91,
CN(C)S(=O)(=O)Oc1cccc(C(=O)Nc2ccc(Cl)c(Cl)c2)c1,-6.85,
